Rows were chosen to be rich in hits. Some 4.1% of all compounds tested hit in one or more screens of this group.
DAX1 inh-1: inhibits human nuclear receptor DAX1. P51843. HEK293 Gal4-DAX1 luciferase reporter, luminescence. inhibition, % at 6.75 µM. hit rate 0.99% among 340,000. AID 504766;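 active = inhibition above the mean over all tested compounds plus 3 SD, cut at about 4.2% in these data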;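 also: 0% = DAX1-transfected cells with DMSO and 100% = empty-vector control cells with DMSO; inhibition shows as a rise in luminescence from relieved DAX1 repression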
Target sequence (P51843 207-470 limits assumed): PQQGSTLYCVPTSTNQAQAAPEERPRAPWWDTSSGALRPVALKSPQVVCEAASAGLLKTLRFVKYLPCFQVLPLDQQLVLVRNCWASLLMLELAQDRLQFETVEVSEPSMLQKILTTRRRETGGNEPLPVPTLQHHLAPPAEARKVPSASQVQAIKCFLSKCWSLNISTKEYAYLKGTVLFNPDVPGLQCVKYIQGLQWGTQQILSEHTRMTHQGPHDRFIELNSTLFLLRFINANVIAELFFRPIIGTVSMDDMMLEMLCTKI
hgDAF12 agonist: activates the H. glycines DAF-12 receptor ligand-binding domain; hit rate 1.8% among 370,000; activation, % at 6.8 µM; HEK293 GAL4-hgDAF12 UAS-luciferase reporter, agonist luminescence; normalized to butyrate control;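 active = activation above a cutoff set at the mean of all screened compounds plus 3 SD, cut at about 10% in these data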;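 also: 0% = DMSO wells and 100% = sodium butyrate wells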
hcDAF12 agonist: H. contortus DAF-12 activation, primary screen; HEK293 hcDAF-12 lit1-tk-luc reporter, luminescence; 0% DMSO, 100% Δ7-dafachronic acid; activation, % at 6.8 µM; hit rate 1.4% among 370,000; AID 652067;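 active = activation above the mean of all tested compounds plus 3 SD, cut at about 5.5% in these data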;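 also: 100% = response to 3 µM Δ7-dafachronic acid high control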
ssDAF12 agonist: activators of S. stercoralis DAF-12 nuclear receptor | HEK293 ssDAF-12/GRIP1 lit1-tk-luc reporter, luminescence; % of 3 µM dafachronic acid response | activation, % at 6.8 µM | hit rate 1% among 370,000;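 active = activation above the mean over all tested compounds plus 3 SD, cut at about 0.9% in these data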;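 also: 0% = DMSO-only wells and 100% = 3 µM delta7-dafachronic acid wells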
DAX1 inh-2: DAX1 (NR0B1) inhibition, primary screen | HEK293T StAR-luciferase reporter, SF-1/DAX-1 repression relief | inhibition, % at 6.8 µM | hit rate 1.1% among 370,000;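 active = inhibition above the mean over all tested compounds plus 3 SD, cut at about 3.6% in these data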;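 also: 0% = DAX-1 cells with DMSO and 100% = cells lacking DAX-1 with DMSO; higher inhibition means more luminescence from relief of DAX-1 repression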
* hit, by the source's call; . = no result given.

SMILES	DAX1 inh-1	hgDAF12 agonist	hcDAF12 agonist	ssDAF12 agonist	DAX1 inh-2
CC1CC(c2ccccc2)=Nc2ccccc2N1 (centres undefined)	-0.2	8.2	5.7*	-0.1	0.7
C(=N\N1CCN(c2ccccn2)CC1)/c1ccco1	-0.9	2.1	-1.7	-1.0	0.1
O=C(Nc1cccc2ccccc12)c1ccccc1	2.4	10.4	5.6*	-0.3	2.5
O=C(Nc1ccc(-c2cn3ccccc3n2)cc1)c1ccco1	1.7	12.1*	4.7	0.1	4.3*
Cc1nn(C)cc1/C=C/C(=O)c1cccs1	5.2*	12.3*	1.4	0.4	1.1
COc1cc(Cl)c(C)cc1NC(=O)c1cccc(OC)c1OC	0.0	11.0*	0.0	-1.2	0.6
O=C1NC(=Nc2ccc3ccccc3c2)S/C1=C/c1ccco1	0.9	7.4	4.0	2.0*	0.4
COc1ccc(-n2c(O)c(C=NCc3ccccn3)c3ccccc3c2=O)c(OC)c1	0.8	-0.5	6.1*	-0.8	-0.3
COc1ccc(C)cc1NC(=O)ON=C1CCCCC1	.	2.2	-0.2	-0.9	0.2
COc1ccccc1-c1csc(C(C)(O)c2cccc(F)c2)n1 (centres undefined)	.	-3.0	-0.4	-1.5	0.5
O=C(O)CN=C(Nc1cc(Cl)cc(Cl)c1)NC(c1ccccc1)c1ccccc1	.	0.2	-0.6	-1.0	-0.5
CC#CC(=O)N1CCC(C(=O)Nc2ccc(Oc3ccccc3)nc2)CC1	-0.1	-0.4	-0.7	-0.8	-0.6
CCCC1CCC2(CCC(=O)N2CCOC)CC1 (centres undefined)	.	-0.6	-1.2	-0.7	1.7
CCOC(=O)CC(=O)CSc1nc2ccc(C)cc2cc1C#N	6.7*	10.6*	4.5	0.9*	3.8*
O=S(=O)(NCCCc1ccccc1)c1ccc(F)c(F)c1	4.8*	0.6	-2.1	-1.1	0.0
COc1cccc(NC(=O)c2cccs2)c1	-1.1	13.0*	5.2	-0.6	1.1
C/C(=N/NC(=O)c1ccccn1)c1c[nH]c2ccccc12	5.8*	11.7*	5.6	0.7	1.7
Cn1c(=O)n(C)c2cc(/C=N/NC(=O)c3ccc(Cl)cc3)ccc21	4.6*	0.8	0.5	-1.2	-0.5
COc1ccc(Cl)cc1NC(=O)Nc1ccc(Br)cn1	-0.2	3.1	6.0*	0.6	0.1
O=C1CC(NS(=O)(=O)c2cccnc2)CN1c1ccc(F)cc1 (centres undefined)	-0.5	0.2	0.5	-0.7	3.9*
COCC1CCN(C(=O)c2cc(COc3cc(C)c(Cl)c(C)c3)on2)C1 (centres undefined)	0.3	8.7	6.3*	-0.3	1.3
COc1ccc(N2C(=O)c3n[nH]c(C)c3C2c2cccc(C(F)(F)F)c2)cc1 (centres undefined)	.	1.3	1.0	-0.6	0.0
N/C(=N\OC(=O)c1ccco1)c1cccc([N+](=O)[O-])c1	1.3	13.1*	5.3	-0.2	1.7
O=C(Nc1sc2c(c1CN1CCOCC1)CCC2)c1ccc(F)cc1	-1.3	3.4	5.9*	-1.4	0.5
CCc1c(-c2cccc(Br)c2)ncn1CCc1ccccc1OC	.	-0.2	-2.4	-1.6	-1.6
SMILES	DAX1 inh-1	hgDAF12 agonist	hcDAF12 agonist	ssDAF12 agonist	DAX1 inh-2
C[C@@H]1ON(C)[C@H]2C[C@H]3c4[nH]c5cccc(-c6cccc(F)c6)c5c4CCN3C(=O)[C@@H]12	.	-0.4	-1.4	-0.6	0.0
CC(CNc1nc2ccc(Cl)cc2n2cnnc12)c1ccccc1 (centres undefined)	5.5*	-1.8	-2.3	-1.5	-0.2
O=C1CCc2cc(S(=O)(=O)N3CCC(C(=O)NCCC4=CCCCC4)CC3)ccc2N1	6.2*	0.6	0.8	-1.0	0.5
Cn1cc(Cl)c(-c2nc3ccccc3[nH]2)n1	1.2	12.0*	4.4	0.1	0.9
Cc1ccc(NC(=O)CNCc2ccccc2OCC(=O)Nc2ccc(I)cc2)cc1	.	4.4	-3.2	-1.3	-0.2
Cc1ccc2nc3sc(C(=O)N4CCN(C)CC4)cc3cc2c1	.	2.0	-0.5	-1.7	.
O=C(CN1C(=O)C2CC=CCC2C1=O)NCC(=O)Nc1ccc(F)c(F)c1 (centres undefined)	-0.5	-0.5	-1.7	-1.0	-1.3
C[C@@H]1CN([C@@H](C)CO)C(=O)c2cccc(NC(=O)Nc3ccc4c(c3)OCO4)c2O[C@H]1CN(C)S(=O)(=O)c1cn(C)cn1	0.8	-0.9	0.9	-1.4	0.5
O=C(CCc1ccccc1)Nc1ccc2c(c1)OCCO2	2.1	11.8*	3.4	0.3	2.4
Cc1ccc2c(C)c(C(=O)N3CCN(c4ncccn4)CC3)oc2c1C	0.8	-2.0	-0.9	-0.7	-0.9
Nc1[nH]c(C(=O)c2ccccc2)c(-c2ccccc2Cl)c1C(=O)c1ccccc1	.	0.2	-2.2	-1.5	-1.2
O=C(NCC1(N2CCCCC2)CCCCC1)c1ccc(S(=O)(=O)N2CCCC2)cc1	2.8	1.9	0.0	-1.5	2.6
Cc1c(C(=O)Nc2nc3ccccc3[nH]2)cccc1[N+](=O)[O-]	1.6	7.8	5.3	1.5*	1.6
O=C(CNC(=O)c1ccc(Cl)cc1)OCc1nc2ccccc2s1	-0.8	9.0	6.2*	-0.3	0.3
COc1cc(/C=N/NC(=O)c2ccccc2)ccc1O	5.9*	5.1	3.9	-1.0	1.5
O=C(NC1CCCCC1)Oc1ccccc1	6.9*	1.6	2.6	-0.7	-0.1
Cc1[nH]c2ccccc2c1/C=N\NC(=O)CNc1ccc2c(c1)OCO2	-0.3	1.9	1.9	-0.9	0.7
CC(C)(C)c1ccc(/C=C/C(=O)N2CCCCC2)cc1	4.1	11.4*	3.1	-0.4	3.7*
O=c1c(O)c(-c2ccc(O)c(O)c2)oc2cc(O)cc(O)c12	1.9	11.8*	-2.2	-0.8	1.5
COc1ccc(/C=N/Nc2ccccn2)cc1OC	.	2.6	0.5	-1.9	0.9
CC12CCC(C(=O)Nc3ncc([N+](=O)[O-])s3)(OC1=O)C2(C)C (centres undefined)	1.3	.	.	.	.
Cc1ccc(-n2c(SCC(=O)Nc3ccc(Oc4ccccc4)cc3)nnc2-c2cccc(C)c2)cc1	.	-1.1	0.6	-1.9	-1.1
Cc1ccccc1NS(=O)(=O)c1ccc(C(=O)NCC2(N3CCOCC3)CCCCC2)cc1	1.2	2.8	-0.1	-1.8	-1.4
CC(C)OCCCNC(=S)NNC(=O)c1ccc(Cl)c(Cl)c1	-1.3	10.6*	-0.2	-0.8	0.5
O=C(c1ccc(N2CCCC2)c([N+](=O)[O-])c1)N1CCN(S(=O)(=O)c2ccccc2)CC1	-0.6	0.9	-3.5	-1.3	0.3
O=C(Nc1ccc2[nH]c(=O)[nH]c2c1)Nc1ccc(F)cc1F	0.1	-1.8	-1.9	-1.7	0.1
Cc1onc(-c2ccccc2)c1C(=O)OCC(=O)c1ccc(F)cc1	3.8	3.2	-1.4	3.5*	-1.2
